APOBEC3A inh: APOBEC3A ssDNA deaminase inhibitors, primary screen, selectivity assay for APOBEC3G inhibitor project, biochemical, FAM/TAMRA oligo cleavage fluorescence; DNA dC->dU-editing enzyme APOBEC-3A (Homo sapiens), P31941; recombinant A3A, FAM/TAMRA ssDNA deamination fluorescence; inhibition, % at 20 µM; 330,000 compounds, 0.41% hits;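 active means at least 40% inhibition at 20 µM here, with at most 30% in a related deaminase screen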
Target sequence (P31941 whole entry, looked up): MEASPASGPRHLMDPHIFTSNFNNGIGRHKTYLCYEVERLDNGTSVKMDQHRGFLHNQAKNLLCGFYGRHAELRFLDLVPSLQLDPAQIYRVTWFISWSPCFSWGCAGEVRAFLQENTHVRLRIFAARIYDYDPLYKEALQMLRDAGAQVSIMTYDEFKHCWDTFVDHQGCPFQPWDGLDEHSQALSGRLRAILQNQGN
rCAG RNA binder: binders of r(CAG) RNA repeats, primary screen, biochemical, fluorescence; 370,000 compounds, 1.3% hits; r(CAG) RNA repeat, TO-PRO-1 dye displacement fluorescence; inhibition, % at 3 µM; AID 651821, 2012;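 active means inhibition above the plate cutoff, the mean of all test compounds on that plate plus 3 SD, cut at about 35% in these data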;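 further: higher means more dye released from RNA so lower well fluorescence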
aDG glyco act: activators of alpha-DG glycosylation, primary screen, uHTS, Pro5-aDG cells, AlphaScreen; activation, % at 10 µM; alpha-DG glycosylation AlphaScreen (IIH6); 0% Pro5, 100% B10-LARGE cell signal; 360,000 compounds, 0.22% hits; AID 624168, 2012;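 active means activation of at least 8% versus controls, or a plate z-score of at least 8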;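 further: Pro5 are CHO cells carrying HIG-tagged alpha-DG that lacks glycosylation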
PHOSPHO1 inh: PubChem AID 1565. Phosphoethanolamine/phosphocholine phosphatase (Homo sapiens), Q8TCT1. recombinant PHOSPHO1, absorbance phosphatase assay. inhibition, % at 13.3 µM. 290,000 compounds, 1.1% hits; in the data active means inhibition above about 60%
Target sequence (Q8TCT1 whole entry, looked up): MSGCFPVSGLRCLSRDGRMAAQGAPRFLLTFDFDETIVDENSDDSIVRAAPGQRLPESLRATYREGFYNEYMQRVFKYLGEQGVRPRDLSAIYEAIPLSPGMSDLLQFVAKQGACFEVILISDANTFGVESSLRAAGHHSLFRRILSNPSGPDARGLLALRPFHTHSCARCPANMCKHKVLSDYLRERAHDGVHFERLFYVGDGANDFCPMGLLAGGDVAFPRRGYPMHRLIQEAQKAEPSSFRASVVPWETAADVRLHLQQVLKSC
ALR H2O2 inh: inhibitors of human ALR sulfhydryl oxidase, primary screen, biochemical, H2O2 detection, HRP-luminol luminescence, single point; FAD-linked sulfhydryl oxidase ALR (Homo sapiens), P55789; purified ALR, DTT oxidation; inhibition, % (test concentration not listed); 290,000 compounds, 3.8% hits;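 active means mean replicate inhibition above about 79%, with every replicate also reaching it, limit read from the data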
Target sequence (P55789 whole entry, looked up): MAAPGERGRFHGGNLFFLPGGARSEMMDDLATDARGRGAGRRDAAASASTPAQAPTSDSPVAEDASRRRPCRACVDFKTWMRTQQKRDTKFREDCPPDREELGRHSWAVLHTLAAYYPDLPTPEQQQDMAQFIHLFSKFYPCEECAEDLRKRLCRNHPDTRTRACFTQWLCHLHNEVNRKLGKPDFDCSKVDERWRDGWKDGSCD
A3G deaminase: APOBEC3G DNA deaminase inhibitors, primary screen, biochemical, fluorescence, single-stranded DNA substrate, uHTS; AID 493012, 2011; recombinant A3G, ssDNA deamination FAM/TAMRA fluorescence; inhibition, % at 20 µM; DNA dC->dU-editing enzyme APOBEC-3G (Homo sapiens), Q9HC16; 330,000 compounds, 0.28% hits;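 active means inhibition of at least 40% at 20 µM, with no more than 30% in the related APOBEC3A deaminase screen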
Of the large screens only hits and unclear results are named; the others gave an inactive call. An excerpt weighted towards active compounds, which were near 5.4% of everything screened.

CC(C)N(Cc1cn(Cc2ccccc2)nn1)S(=O)(=O)c1ccc(F)cc1Br	none (no result: APOBEC3A inh, aDG glyco act, PHOSPHO1 inh, ALR H2O2 inh, A3G deaminase)
CN1C(=O)C(N=Nc2ccccc2C(=O)O)N(C)C1=S (configuration not stated)	ALR H2O2 inh 98
COC(=O)C1CN(Cc2cn(Cc3ccccc3)nn2)CCS(=O)(=O)N1Cc1ccc(Cl)cc1 (configuration not stated)	none (no result: APOBEC3A inh, aDG glyco act, PHOSPHO1 inh, ALR H2O2 inh, A3G deaminase)
CC(Oc1ccccc1)C(=O)Nc1ccccc1O (configuration not stated)	ALR H2O2 inh 90
Nc1ccc2c(c1)Nc1ccccc1CC2	ALR H2O2 inh 98.8
Cc1nc(NC(C)C(=O)O)c2nc(C)oc2n1 (configuration not stated)	PHOSPHO1 inh 62
CCN1CCN(c2ccc(S(=O)(=O)N3CCOCC3)cc2NC(=O)c2cccc([N+](=O)[O-])c2)CC1	none (no result: PHOSPHO1 inh)
O=C1CSC(c2ccccn2)N1c1ccccc1F (configuration not stated)	none (no result: ALR H2O2 inh)
O=C(NCc1n[nH]c(=S)n1-c1ccc(Br)cc1)c1ccc(S(=O)(=O)N2CCOCC2)cc1	PHOSPHO1 inh 76.6
COc1cc(C)ccc1C(=O)N1CCC(Oc2cccnc2)CC1	none (no result: APOBEC3A inh, aDG glyco act, PHOSPHO1 inh, ALR H2O2 inh, A3G deaminase)
Cc1cc(NC(=O)CCc2c[nH]c3ccccc23)ccc1Oc1cccnc1	none (no result: APOBEC3A inh, aDG glyco act, PHOSPHO1 inh, ALR H2O2 inh, A3G deaminase)
Cc1cc2c(nc1C)CCCN2S(=O)(=O)c1ccc(F)cc1	none (no result: APOBEC3A inh, aDG glyco act, PHOSPHO1 inh, ALR H2O2 inh, A3G deaminase)
Cc1ccc(NNC(=O)c2c(C)noc2C)cc1Cl	none
Cc1nc(N)sc1-c1csc(NCc2ccccc2)n1	PHOSPHO1 inh 67.3
O=C(CSc1nc(-c2ccccc2)cs1)NC(=O)NCc1ccco1	none
O=C(Cc1ccccc1)NNC(=S)Nc1ccccc1	none
Cc1c(C(=O)N(C)C)c2ccc(Cl)cc2n1O	ALR H2O2 inh 99
Cc1ccc(-n2c(SCC(=O)O)nc3sc4c(c3c2=O)C(C)CCC4)cc1 (configuration not stated)	ALR H2O2 inh 98
Cc1ccc(N=c2oc3cc(O)ccc3cc2C(N)=O)cc1	ALR H2O2 inh 95.7
COc1ccc(CCC(=O)N2CCCC(Nc3ccc(OC)cc3)C2)cc1 (configuration not stated)	ALR H2O2 inh 99
Cc1cc(C)cc(NC(=O)OC2CC3CC2[C@H]2CCCCN2[C@H]3C)c1 (some centres not stated)	none (no result: APOBEC3A inh, aDG glyco act, PHOSPHO1 inh, ALR H2O2 inh, A3G deaminase)
COc1ccc(NC(=O)c2ccc(CNc3c(N4CCCC4)c(=O)c3=O)cc2)cc1Cl	PHOSPHO1 inh 66 (no result: ALR H2O2 inh)
Nc1[nH]c(C(=O)c2ccc(Br)cc2)c(-c2ccc(F)cc2)c1C(=O)NCCc1c[nH]c2ccccc12	none (no result: APOBEC3A inh, aDG glyco act, PHOSPHO1 inh, ALR H2O2 inh, A3G deaminase)
C=CCN=C1NC(c2ccc(Cl)cc2)C(C(=O)OC)=C(C)N1Cc1cccc(C(F)(F)F)c1 (configuration not stated)	none (no result: APOBEC3A inh, aDG glyco act, PHOSPHO1 inh, ALR H2O2 inh, A3G deaminase)
OC(c1ccccc1)(c1ccccc1)C1CCN(CCCNc2ccccc2F)CC1	none (no result: APOBEC3A inh, aDG glyco act, PHOSPHO1 inh, ALR H2O2 inh, A3G deaminase)
O=C(CSc1nc(O)c(-c2ccccc2)c(=O)[nH]1)N1CCOCC1	none
Cc1ccccc1-c1cc(C(=O)N/N=C/c2cccnc2)c2ccccc2n1	PHOSPHO1 inh 65.8
CC1=C(C(=O)OC2CCCCC2)C(c2ccccc2)NC(=O)N1 (configuration not stated)	ALR H2O2 inh 97
COc1cccc(-n2c(CNC(=O)OC(C)(C)C)n[nH]c2=S)c1	PHOSPHO1 inh 84.3, ALR H2O2 inh 89.1
Cc1cc(=O)[nH]c(SCC(=O)Nc2ccc(Br)cc2)c1C#N	ALR H2O2 inh 99
CC(=O)c1ccc(S(=O)(=O)NCC2CCN(C(=O)C(=O)c3cc4ccccc4o3)CC2)cc1	none (no result: APOBEC3A inh, aDG glyco act, PHOSPHO1 inh, ALR H2O2 inh, A3G deaminase)
Cc1ccc(N/N=C/c2ccc(N3CCOCC3)cc2)cc1C	ALR H2O2 inh 98.6
CN(C)c1cccc(-c2cc(Nc3ccc(C(C)(C)C)cc3)ncn2)c1	none (no result: APOBEC3A inh, PHOSPHO1 inh, ALR H2O2 inh, A3G deaminase)
O=C(NC(=O)c1c(F)cccc1F)Nc1cccc(Oc2ncc(Cl)cn2)c1	none (no result: APOBEC3A inh, PHOSPHO1 inh, ALR H2O2 inh, A3G deaminase)
O=C(Cc1ccc(F)cc1)Nc1ccccc1N1CCCC1	ALR H2O2 inh 89
COc1ccc(NC(=S)N2CCC(N(C)CCN3CCOCC3)CC2)cc1Cl	none
CCCCOCCCNC(=O)C[C@H]1C[C@@]2(C(=O)OC)C(=C[C@H](COCc3ccccc3)O[C@@H]2C)N(CCC2=CCCCC2)C1=O	none (no result: APOBEC3A inh, aDG glyco act, PHOSPHO1 inh, ALR H2O2 inh, A3G deaminase)
COCCCNC(=S)NNC(=O)c1ccc2c(c1)OCO2	none
COc1cccc(OC)c1/C(O)=C(\C#N)c1nc2ccccc2[nH]1	PHOSPHO1 inh 60
CC(=O)N1CCN(S(=O)(=O)c2cccc(C(=O)Nc3ccccc3N3CCCC3)c2)CC1	ALR H2O2 inh 97 (no result: PHOSPHO1 inh)
COCCCNc1nc2c(c(=O)[nH]c(=O)n2C)n1CC(O)COc1ccccc1C (configuration not stated)	none
CC(CNC(=O)[C@@H](Cc1ccccc1)NC(=O)CC[C@H]1O[C@@H](n2ccc(=O)[nH]c2=O)[C@H](O)[C@@H]1O)c1ccccc1 (some centres not stated)	none (no result: APOBEC3A inh, PHOSPHO1 inh, ALR H2O2 inh, A3G deaminase)
CCCCNC(=O)c1cc(-c2ccccc2)sc1N	none (no result: APOBEC3A inh, PHOSPHO1 inh, ALR H2O2 inh, A3G deaminase)
CN(CC1COc2ccccc2O1)C(=O)c1ccc(N(C)C)cc1 (configuration not stated)	ALR H2O2 inh 89.5
O=C(CN1CCOc2ccccc21)NC1CCN(Cc2ccccc2)CC1	ALR H2O2 inh 87
CCc1c(C(=O)NCc2cnn(C)c2)csc1C	ALR H2O2 inh 98.0
Cc1ccc(-n2c(=O)c3c4c(sc3n3c(=S)[nH]nc23)CCC4)cc1	none
CCOC(=O)c1c(-c2ccc(C)o2)csc1N	PHOSPHO1 inh 69
CCOC(=O)c1ccc(N2C(=O)c3n[nH]c(C)c3C2c2ccccn2)cc1 (configuration not stated)	aDG glyco act 4.6
Oc1ccc(/C=N/N2CCCCC2)cc1O	ALR H2O2 inh 98.8
O=C(Nc1ccccc1N1CCCC1)c1ccc(Cl)cc1Cl	none
O=C(O)c1ccc(S(=O)(=O)Nc2ccc(O)c(Sc3nc4ccccc4s3)c2)cc1	ALR H2O2 inh 100
CC[n+]1c(/C=C/c2ccc(N(C)C)cc2)ccc2ccccc21	ALR H2O2 inh 98 (no result: APOBEC3A inh, A3G deaminase)
Cn1cnnc1Sc1nc2ccccc2nc1NS(=O)(=O)c1ccccc1	PHOSPHO1 inh 62
CCn1c(=O)n(CC)c2cc(N3CCCC3)c(NC(=O)c3ccccc3C)cc21	ALR H2O2 inh 99
